gsp antag: qHTS for Antagonists of gsp, the Etiologic Mutation Responsible for Fibrous Dysplasia/McCune-Albright Syndrome: qHTS. 340,000 compounds, 0.4% hits. Potency, µM (highest dose often 76.9 µM), for the others: top-dose activity change, negative = inhibition, most hits filed as inhibitors. gsp-mutant cells, cAMP HTRF, 30 min; calls by dose curve; cell line not stated here;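 note: intracellular cAMP measured with PDE inhibitor Ro 20-1724 present during compound exposure; potency is the fitted concentration of half-maximal effect; % is set by controls: 0 for no effect and ±100 for the full control effect; nearly all actives have a fitted effect of over 65% in size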
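HTRF cAMP measurement after 30 min RT detection following 30 min, 37C compound treatment alongside […] (added as 300 uM solution) in G418-selected cells seeded at 2000/well and grown 16–24 h.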
BRCA1 expr up: qHTS Assay to Identify Small Molecule Activators of BRCA1 Expression; Potency, µM (doses to about 46.1 µM), inactives show top-dose activation, usual class: activators; MCF7-BRCA1-FFLuc reporter, luminescence, 48 h; response scale: scaled: vehicle 0%, 10 µM genistein 100%; 380,000 compounds, 1.1% hits; note: potency is the fitted concentration of half-maximal effect; nearly all actives have a fitted effect of over 80% in size
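MCF7 cells carrying a BRCA1-firefly luciferase reporter (2000 cells/well, phenol-red free MEM) were attached for 2 h at 37 °C, then given compounds for 48 h. Luminescence was read 15 min after luciferase reagent; activity normalized to genistein (10 microM) and DMSO.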
IDH1 R132H inh: qHTS for Inhibitors of mutant isocitrate dehydrogenase 1 (IDH1): qHTS | Isocitrate dehydrogenase [NADP] cytoplasmic (Homo sapiens), O75874 | IDH1-R132H enzyme, NADPH consumption, diaphorase/resazurin fluorescence | Potency, µM (titrated, usually from 76.6 µM), without a hit: top-dose activity change, negative = inhibition, hits mostly inhibitors | 390,000 compounds, 0.093% hits | AID 602179, 2012; note: potency is the fitted concentration of half-maximal effect; % is set by controls: 0 for no effect and ±100 for the full control effect; nearly all actives have a fitted effect of over 65% in size
Target sequence (O75874 whole entry R132H, stated change not applied): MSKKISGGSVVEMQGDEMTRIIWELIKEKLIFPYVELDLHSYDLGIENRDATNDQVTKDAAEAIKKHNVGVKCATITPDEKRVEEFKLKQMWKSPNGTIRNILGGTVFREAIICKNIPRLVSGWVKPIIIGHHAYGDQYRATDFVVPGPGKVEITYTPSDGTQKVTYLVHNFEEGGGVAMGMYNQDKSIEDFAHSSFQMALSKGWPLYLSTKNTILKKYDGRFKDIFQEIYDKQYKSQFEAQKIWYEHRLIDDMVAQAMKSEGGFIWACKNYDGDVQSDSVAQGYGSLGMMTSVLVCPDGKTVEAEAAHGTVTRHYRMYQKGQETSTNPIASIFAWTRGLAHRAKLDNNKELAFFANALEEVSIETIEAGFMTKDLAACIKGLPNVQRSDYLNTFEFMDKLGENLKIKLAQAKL
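IDH1-R132H (0.5 ug/mL dispensed) in pH 7.5 Tris buffer was preincubated 30 min with compound, then given a substrate mix of 0.016 mM NADPH and 2 mM alpha-KG for 80 min at room temperature; remaining NADPH was read by diaphorase/resazurin fluorescence.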
gsp ag: qHTS for Agonist of gsp, the Etiologic Mutation Responsible for Fibrous Dysplasia/McCune-Albright Syndrome: qHTS. gsp mutant cells, cAMP HTRF, 30 min. Potency, µM (series often up to 76.9 µM), for inactives: top-dose activation (cAMP increase), usual class: activators. 340,000 compounds, 0.13% hits; active = well fitted activation curve with a large enough effect; inconclusive = small, poorly fitted or top-dose-only effect, or another doubt; inactive = no such curve, though single readings can be large or run the other way; cell line not stated here;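 note: phosphodiesterase inhibitor Ro 20-1724 added with compounds to block cAMP breakdown; potency is the fitted concentration of half-maximal effect; nearly all actives have a fitted effect of over 60% in size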
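Cells in DMEM/10% FBS with G418 were pretreated with compounds in DMSO plus […] (300 uM stock) for 30 min at 37C. cAMP was measured by HTRF (cAMP-d2 plus anti-cAMP antibody-K) after 30 min at room temperature.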
IL-2 act: qHTS of IL-2 Activators; IL-2 activation reporter assay, cell-based qHTS; stimulated with anti-CD3/CD4/CD28 beads; in transgenic mouse T cells; activation, % (series mostly up to about 46 µM); 360,000 compounds, 0.065% hits; in the data active = activation above about 50%; inconclusive = mostly about 30% to 49%; note: 0% is about no effect
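First, unstimulated transgenic mouse T cells were exposed to compound for 60 min. Next, anti-CD3/anti-CD4-coated beads with anti-CD28 were added. Finally, after 18 h at 37 degrees C, EGFP and DsRed were imaged.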
An asterisk follows results filed as active; u = inconclusive; x = not tested or not shown; [ ] = remark or other dose. Compounds with a hit are over-represented: about 1.5% of the library has one in this group of screens. Unless noted, calls come from the whole dose curve; as a rule, active = well fitted curve in the direction sought with a large enough effect; inconclusive = small, poorly fitted or top-dose-only effect, or another doubt; inactive = no such curve, though single readings can be large; an effect the other way counts as inactive or inconclusive.

SMILES	gsp antag	BRCA1 expr up	IDH1 R132H inh	gsp ag	IL-2 act
Cc1cccn2c(=O)c3cc(S(=O)(=O)c4ccccc4)c(=N)n(Cc4ccco4)c3nc12	3%	8%	-1%	27%	0
COC(=O)Cn1c(=NC(=O)c2cc(OC)cc(OC)c2)sc2cc(OC)ccc21	-14%	-14%	5%	3%	-2
CC(C)(C)OC(=O)N1CCN(/[N+]([O-])=N/Oc2ccc([N+](=O)[O-])cc2[N+](=O)[O-])CC1	x	0%	x	x	x
N/C(=N\OC(=O)c1ccc2ccccc2c1)c1cccc([N+](=O)[O-])c1	-22%	67%	-2%	-58%	-1
COc1ccccc1-c1nn2c(-c3ccco3)nnc2s1	21%	7.9µM*	9%	-18%	-1
N/C(=N/OC(=O)c1cccc([N+](=O)[O-])c1)c1cccc([N+](=O)[O-])c1	-1%	7.1µM*	1%	11%[15.4 µM]	0
Cc1ccc(/C=C2\C(=O)ON=C2c2ccccc2)o1	1%	-5%	8%	-1%[15.4 µM]	1
CC(=O)NCCNC(=O)c1ccc2c(=O)n(CCc3ccccc3)c(=O)[nH]c2c1	x	4.5µM*	-6%	x	x
O=C(CCc1ccccc1)Nc1ccc2c(c1)OCO2	11%	93%	0%	-1%[15.4 µM]	0
C=CCn1c(SCC(C)=O)nc2scc(-c3ccc(C)o3)c2c1=O	8%	13µM*	1%	10%[15.4 µM]	0
S=c1[nH]ncc2ccccc12	3%	11%	5%	7%	-2
N#C/C(=C\c1ccc(O)c([N+](=O)[O-])c1)c1nc2ccccc2s1	35µM*	-35%	-3%	-1%[15.4 µM]	0
Cn1nnnc1SCc1csc(Nc2ccccc2)n1	1%	13µM*	2%	26%	0
N#Cc1ccccc1S(=O)(=O)N1CCCC(c2nc3c(nnn3Cc3cccc(Cl)c3)c(=O)[nH]2)C1 (configuration not stated)	x	x	6%	x	x
CN(C(=O)c1ccco1)c1nc(-c2ccc(Cl)cc2)cs1	-13%	10µM*	-2%	4%	1
O=C(NC(=S)Nc1ccccc1)c1ccc(-c2ccccc2)cc1	6%	77%	-5%	13%	-1
CC1CCCC(NC(=O)c2n[nH]c(=O)c3ccccc23)C1C (configuration not stated)	-3%	11µM*	3%	-13%	0
COc1ccc(-c2nnc(SCc3ccccn3)n2C)cc1	32%	13µM*	9%	-5%	0
COc1ccc2oc(C(=O)NC(C)(C)C)c(C)c2c1	-3%	7.1µM*	0%	5%	-2
CC1(C)O[C@H]2[C@@H](O1)[C@@H](C(=O)Nc1cc(F)ccc1F)O[C@@H]1OC(C)(C)O[C@@H]12	x	x	-11%	x	x
O=C(NCCCc1ccccc1)c1ccccc1	0%	10µM*	-1%	-18%	0
COc1ccc(NS(=O)(=O)c2ccc3c(c2)Cc2ccccc2-3)cn1	28µM*	-27%	11%	-8%	0
CC(C)c1ccccc1NC(=O)Cn1cnc2c1c(=O)n(C)c(=O)n2C	x	x	11%	x	x
O=C1C(Cl)=C(NCCCO)C(=O)c2ccccc21	-24%	-85%	1%	-25%	-1
CCn1c(COc2ccc(Cl)cc2Cl)nc2ccccc21	x	x	-1%	x	x
SMILES	gsp antag	BRCA1 expr up	IDH1 R132H inh	gsp ag	IL-2 act
COc1cc(/C=N/NC(=O)Cn2cnc3c2c(=O)n(C)c(=O)n3C)ccc1O	7%	-44%	-3%	22µM*	0
Cc1cccc(C)c1OCc1cc(C(=O)N(C)Cc2nc3ccccc3[nH]2)no1	u	-30%	8%	-1%	-5
Cc1ccc(NC(=S)NC(=O)C2CC2)c(C)c1	-16%	11µM*	4%	-23%	-1
O=C(Nc1nc(-c2cccs2)cs1)c1ccc([N+](=O)[O-])o1	35µM*	-82%	-1%	9%	0
O=c1oc2ccccc2cc1-c1cn2cc(Cc3ccc(Br)cc3)sc2n1	x	23%	-1%	x	x
COC(=O)c1cccc(NC(=O)CCc2cc(OC)c(OC)c(OC)c2)c1	17%	9%	2%	-45%	0
CCOC(=O)N1CCN(CC(=O)Nc2ccc([N+](=O)[O-])cc2C(=O)Nc2ccccc2F)CC1	28µM*	-59%	6%	10%	0
CCCNC(=O)COC(=O)c1cc2c(=O)n3ccccc3nc2s1	3%	-24%	2%	11µM*	-2
CCOc1ccc(C2=C(C(C)=O)Sc3nnc(C)n3N2C(C)=O)cc1	x	-39%	u	x	x
CC(=O)Nc1ccc(C(=O)OCc2ccccc2Br)cc1	6%	62%	-3%	-25%	0
COc1ccc(/C(N)=N/OC(=O)c2ccco2)cc1	10%	u	3%	-2%[15.4 µM]	2
O=C(NCC1CCCO1)c1sc2cc(Cl)ccc2c1Cl (configuration not stated)	11%	10µM*	24%	-2%[15.4 µM]	-2
CC(C)Oc1cccc(C(=O)NC(=S)Nc2cccnc2)c1	-13%	-6%	2%	8%	1
CC1CCCN(C(=O)CNC(=O)c2sc3ccccc3c2Cl)C1 (configuration not stated)	-15%	u	3%	u	-3
Cc1ccc(Cl)cc1NC(=O)Cn1c(=O)n(Cc2ccccc2)c(=O)c2oc3ccccc3c21	x	x	-10%	x	x
O=C(O)CCc1ccc(-c2ccccc2)n1-c1cccc(C(=O)O)c1	6%	13µM*	4%	0%	0
C/C(=N/OC(=O)C1CC1)c1cc(-c2ccc(Cl)cc2)no1	4%	4µM*	-4%	-20%	0
CC(C)CSc1nsc(N)n1	1%	13µM*	4%	-2%	-2
O=C1CCCC2=C1C(c1cccs1)Nc1ccc3ncccc3c12 (configuration not stated)	1%	-84%	4%	6%	-2
O=C(CCCc1ccccc1)c1ccc2c(c1)OCCO2	-7%	-78%	4%	-42%	1
Cc1noc(C)c1C(=O)Nc1nc2ccccc2s1	-7%	6.3µM*	3%	6%[15.4 µM]	0
O=C(NC1CC1)c1c(O)c2ccccc2[nH]c1=O	11%	28%	21%	-2%	1
CCOC(=O)C1CCCN(C(=O)CCc2nnc(-c3ccc(C(C)=O)s3)o2)C1 (configuration not stated)	4%	13µM*	1%	-16%	-4
CSc1ccccc1C(=O)C1CCCN(C(=O)c2cncs2)C1 (configuration not stated)	-19%	0%	-1%	u	-3
COc1ccccc1CCNc1ncnc2nc[nH]c12	x	-22%	x	x	x
